The values below come from PubChem BioAssay AID2284162 (EPA ToxCast).

Structures are written as SMILES. The source made the active and inactive calls. How the source made its calls: active means hit-call score of the fitted dose curve at least 0.9, where 1 is the maximum; inactive means score below 0.9.

Chain of human Histamine Receptor H1, HRH1 (gene 3269) (P35367 whole entry, looked up): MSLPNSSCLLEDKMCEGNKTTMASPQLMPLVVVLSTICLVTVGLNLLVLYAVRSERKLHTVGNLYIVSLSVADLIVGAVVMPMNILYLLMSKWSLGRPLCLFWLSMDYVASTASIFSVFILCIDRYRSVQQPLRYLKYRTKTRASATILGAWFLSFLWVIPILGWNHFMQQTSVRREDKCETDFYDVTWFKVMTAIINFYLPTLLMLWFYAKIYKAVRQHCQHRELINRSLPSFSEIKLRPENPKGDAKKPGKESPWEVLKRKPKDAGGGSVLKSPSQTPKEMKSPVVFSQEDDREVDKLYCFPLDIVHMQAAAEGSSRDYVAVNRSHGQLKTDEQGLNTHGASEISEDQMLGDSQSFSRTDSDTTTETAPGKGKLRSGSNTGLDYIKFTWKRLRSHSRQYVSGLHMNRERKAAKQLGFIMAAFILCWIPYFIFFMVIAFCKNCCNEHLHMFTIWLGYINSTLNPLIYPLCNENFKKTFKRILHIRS

The target in the experiment is human Histamine Receptor H1, HRH1 (gene 3269) (UniProt P35367). Briefly: ERF_FR_GPCR_hHRH1: Eurofins (ERF) G Protein-Coupled Receptor (GPCR) Radioligand Binding LeadHunter Assay for human Histamine Receptor H1 Antagonism, conducted at France lab site. How it is done:
ERF_FR_GPCR_hHRH1 is a biochemical, single-readout assay that uses extracted gene-proteins in a cell-free assay. Measurements were taken 1 hour after chemical dosing in a 96-well plate. See H1 Human Histamine GPCR Binding (Antagonist Radioligand) Assay, Cerep.ERF_FR_GPCR_hHRH1 is an assay component calculated from the ERF_FR_GPCR_hHRH1 assay. It is designed to measure radioligand binding using a type of binding reporter as detected by scintillation counting with radiometry technology.Data from the assay component ERF_FR_GPCR_hHRH1 was analyzed at the assay endpoint, ERF_FR_GPCR_hHRH1, in the positive analysis fitting direction relative to DMSO as the negative control and baseline of activity. Using a type of binding reporter, loss-of-signal activity can be used to understand changes in binding as they relate to gene HRH1. To generalize the intended target to other relatable targets, this assay endpoint is annotated to the gpcr intended target family, where the subfamily is histamine.
Human cells are incubated for 60 minutes at room temprature with [3H]pyrilamine ligand (1 nM) and Pyrilamine as control inhibitor. Test Sample Requirements: Minimum for 1) Screen: 60 ul of 10 mM stock -OR- 1 mg (pre-weighed) for 10 uM final testing. 2) Dose Response: 90 ul of 10 mM stock -OR- 1 mg (pre-weighed) for a top concentration at 10 uM.
`O=C(/C=C/c1ccc(O)cc1)CC(=O)/C=C/c1ccc(O)cc1`: the AC50 (as a rule, the concentration giving half of the maximal activity seen) is 1460 nM (active).
